# Data published in PubChem BioAssay (NCATS).
# “And” between values parts separate entries of the source, which are not always exact repeats. Identical values can stand only once. Inconclusive results are not listed. Where a call stands in place of a potency, no number is given. The source made the active and inactive calls. Unless noted, calls follow the shape of the dose curve; as a rule, active = well fitted curve in the direction sought with a large enough effect; inconclusive = small, poorly fitted or top-dose-only effect, or another doubt; inactive = no such curve, though single readings can be large; an effect the other way counts as inactive or inconclusive.
# Tests used:
# [1] = system: Zika virus NS2B-NS3 protease (unlinked complex); assay: Primary screen GU Rhodamine qHTS for Zika virus inhibitors: Unlinked NS2B-NS3 protease assay (AID 1347159); also: nearly all actives have a fitted effect of over 60% in size
# In short: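 A qHTS format was used, with compound concentrations ranging up to 114 microM. Each compound was preincubated with 25 nM NS2B-NS3 protease, and the substrate was then added at 1.5 microM. Curves were fitted with a 4-parameter Hill model.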
# [2] = system: Zika virus NS2B-NS3 protease (linked construct); assay: Primary screen NINDS Rhodamine qHTS for Zika virus inhibitors (AID 1347160); also: nearly all actives have a fitted effect of over 55% in size
# In short: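 Kinetic fluorescence (Ex 480 nm, Em 540 nm) over 15 min with 1.5 microM Rhodamine110 peptide and 25 nM linked protease.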
# [3] = biological target: Calcium and integrin-binding protein 1 (Homo sapiens) (UniProt Q99828); assay: Primary qHTS for Identification of Calcium Integrin Binding Protein 1 (CIB1) Competitor (AID 1508620);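 also: GST tagged CIB1 binding a fluorescein labelled alphaIIb integrin peptide tracer; top concentration of the series differs between compounds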
# Sequence of Calcium and integrin-binding protein 1 (Homo sapiens) (Q99828 whole entry, looked up): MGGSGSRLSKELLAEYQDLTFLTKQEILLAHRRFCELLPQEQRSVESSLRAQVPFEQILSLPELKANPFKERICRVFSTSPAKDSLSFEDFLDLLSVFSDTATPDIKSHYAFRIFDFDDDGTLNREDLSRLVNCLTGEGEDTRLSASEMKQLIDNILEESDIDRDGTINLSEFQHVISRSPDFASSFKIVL
# In short: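 CIB1-GST (1 uM final) and compound incubated 15 min at room temperature before adding FITC-alphaIIb peptide tracer (100 nM final). Competition for binding read by fluorescence polarization (ex 480, em 540) after another 15 min at room temperature.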
# [4] = biological target: Glutathione peroxidase 1 (Homo sapiens) (UniProt P07203); assay: Primary qHTS Assay for Inhibitors of Recombinant Selenoprotein Glutathione Peroxidase 1 (GPX1) (AID 1845191); also: nearly all actives have a fitted effect of over 65% in size
# Sequence of Glutathione peroxidase 1 (Homo sapiens) (P07203 whole entry, looked up): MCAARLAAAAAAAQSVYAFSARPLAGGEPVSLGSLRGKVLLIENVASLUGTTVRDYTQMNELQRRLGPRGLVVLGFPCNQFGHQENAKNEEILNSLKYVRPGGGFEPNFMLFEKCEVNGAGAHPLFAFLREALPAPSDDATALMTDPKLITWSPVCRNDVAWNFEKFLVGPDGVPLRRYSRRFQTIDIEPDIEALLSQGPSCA
# In short: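 10 nM GPX1 + cpd, 30 min RT; start w/ 1 mM GSH, 0.5 mM cumene hydroperoxide, 0.5 mM NADPH, 100 nM GR, 0.01% BSA; buffer 50 mM Tris-HCl pH 7.5, 2 mM EDTA, 150 mM NaCl; Fl 340/450, 0 & 15 min.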
# [5] = biological target: Phospholipid hydroperoxide glutathione peroxidase GPX4 (Homo sapiens) (UniProt P36969); assay: Primary qHTS Assay for Inhibitors of Recombinant Selenoprotein Glutathione Peroxidase 4 (GPX4) (AID 1845192); settings: outcome: dose series up to 50 µM unless noted; also: nearly all actives have a fitted effect of over 65% in size
# Sequence of Phospholipid hydroperoxide glutathione peroxidase GPX4 (Homo sapiens) (P36969 whole entry, looked up): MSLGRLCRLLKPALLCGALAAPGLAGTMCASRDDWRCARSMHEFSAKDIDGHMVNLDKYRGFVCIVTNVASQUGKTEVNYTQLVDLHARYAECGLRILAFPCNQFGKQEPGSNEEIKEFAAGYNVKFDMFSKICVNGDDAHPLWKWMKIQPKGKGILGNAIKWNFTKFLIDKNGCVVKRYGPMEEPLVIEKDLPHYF
# In short: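 NADPH consumption, followed by fluorescence at 340/450 nm between 0 and 15 min, reports GPX4 activity via coupled glutathione reductase (100 nM). Enzyme 200 nM was pre-exposed to compound 30 min; 0.5 mM cumene hydroperoxide and 1 mM GSH served as substrates.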
# [6] = biological target: Luciferin 4-monooxygenase (Photinus pyralis) (UniProt P08659); assay: Primary firefly luciferase (FLuc) qHTS assay for identification of artifact compounds. (AID 1845220); also: nearly all actives have a fitted effect of over 60% in size; also: potency is read from the fitted curve at half-maximal effect
# In short: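 FLuc 10 nM; luciferin 10 uM; ATP 10 uM; Tris-acetate pH 7.6, Mg-acetate 10 mM; 15 min RT preincubation; 5 min reaction; luminescence.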
# [7] = system: Nanoluciferase (engineered Oplophorus gracilirostris luciferase); assay: Primary Nanoluciferase (NLuc) qHTS assay for identification of artifact compounds. (AID 1845222);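 also: NLuc secreted into diluted conditioned medium of S16 cells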
# In short: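 NLuc from S16 cell medium (1:55) plus test compounds, 15 min, room temperature. Luminescence after Nano-Glo (1:100) addition, 5 min.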
# HaCat = assay: Cytotoxic Profiling of Annotated Libraries Using Quantitative High-Throughput Screening (AID 1296008); settings: Five cell lines viability, CellTiter-Glo ATP luminescence, 48-72 h; max response: stronger effect = lower value; also: nearly all actives have a fitted effect of over 60% in size; also: potency is read from the fitted curve at half-maximal effect
# In short: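 Cytotoxicity was measured as CellTiter-Glo ATP luminescence, read after 10 min at room temperature. Compound treatment of the cells lasted 48 or 72 hr at 37 degrees Celsius in a qHTS format.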
# C33A = assay: Primary qHTS to identify gynecologic anti-cancer compounds using libraries of approved drugs and bioactive compounds (AID 1345084); settings: Gynecologic cancer cell panel viability, ATPlite luminescence, 48 h; series mostly up to 57.5 µM; also: nearly all actives have a fitted effect of over 55% in size; also: potency is read from the fitted curve at half-maximal effect
# In short: (§1)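 Luminescence from the ATPlite ATP-monitoring reagent indicates viable cell number; lower signal means cytotoxicity. Cells received compound 16 h after seeding and were exposed for 48 h across five concentrations.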
# CASKI = assay: as above; settings: Gynecologic cancer cell panel viability, ATPlite luminescence, 48 h; series mostly up to 57.5 µM
# In short: as §1
# Es-2 = assay: as above; settings: Gynecologic cancer cell panel viability, ATPlite luminescence, 48 h; series mostly up to 57.5 µM
# In short: as §1
# HeLa = assay: as above; settings: Gynecologic cancer cell panel viability, ATPlite luminescence, 48 h; series mostly up to 57.5 µM
# In short: as §1
# JEG-3 = assay: as above; settings: Gynecologic cancer cell panel viability, ATPlite luminescence, 48 h; series mostly up to 57.5 µM
# In short: as §1
# OV90 = assay: as above; settings: Gynecologic cancer cell panel viability, ATPlite luminescence, 48 h; series mostly up to 57.5 µM
# In short: as §1
# Tov-21-G = assay: as above; settings: Gynecologic cancer cell panel viability, ATPlite luminescence, 48 h; series mostly up to 57.5 µM
# In short: as §1
# Tov112D = assay: as above; settings: Gynecologic cancer cell panel viability, ATPlite luminescence, 48 h; series mostly up to 57.5 µM
# In short: as §1
# [8] = Primary qHTS for inhibitors of nuclear receptor binding SET domain protein 2 (NSD2) in an isogenic RCH-ACV NSD2 p.E1099K mutant (9B) (AID 1645876); also: nearly all actives have a fitted effect of over 70% in size; also: potency is read from the fitted curve at half-maximal effect
# [9] = Primary qHTS for inhibitors of nuclear receptor binding SET domain protein 2 (NSD2) in an RCH-ACV wild type WT cells (2C) (AID 1645877); also: potency is read from the fitted curve at half-maximal effect; nearly all actives have a fitted effect of over 70% in size
# [10] = qHTS drug screen for cell cycle checkpoint inhibitors in PARPi-resistant BRCA-mutant ovarian cancer cell lines. (AID 1963452; calls by dose curve); settings: PEO1/OlaR viability, CellTiter-Glo luminescence, 96 h, stronger effect = lower value
# In short: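 PEO1, PEO4 and PEO1/OlaR ovarian cancer cells, 600 per well, exposed 96 h at 37C to a dilution series. Viability read by CellTiter-Glo luminescence, normalized to DMSO and empty wells; activity summarized as Z-AUC.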
# Hek293T = assay: Primary qHTS to identify gynecologic anti-cancer compounds using libraries of approved drugs and bioactive compounds (AID 1345084); settings: Gynecologic cancer cell panel viability, ATPlite luminescence, 48 h, control line for the selectivity index; series mostly up to 57.5 µM; also: nearly all actives have a fitted effect of over 55% in size; also: potency is read from the fitted curve at half-maximal effect
# In short: as §1
# [11] = measured here: PEO1 parental Z-AUC
smiles,measurement,setting,value
CC(=O)c1c(OCCN2CCCCC2)c(OCCC(C)c2ccc(F)cc2)c2oc(C)nc2c1C (stereo unspecified),Potency,[1],inactive
same,Potency,[2],inactive
same,outcome,[3],inactive
same,Potency,[4],inactive
same,Potency,[5],inactive
same,Potency,[6],inactive
same,Potency,[7],inactive
same,outcome,HaCat,inactive
same,Potency,C33A,inactive
same,Potency,CASKI,inactive
same,Potency,Es-2,inactive
same,Potency,HeLa,inactive
same,Potency,JEG-3,inactive
same,Potency,OV90,inactive
same,Potency,Tov-21-G,inactive
same,Potency,Tov112D,inactive
CNC(=O)c1cccc2cc(Oc3ccnc4cc(OCC5(N)CC5)c(OC)cc34)ccc12,Potency,[1],inactive
same,Potency,[2],inactive
same,outcome,[3],inactive
same,Potency,[8],14.8 µM (active) and 20.6 µM (active)
same,Potency,[9],10.5 µM (active) and 23.1 µM (active)
same,Potency,[4],inactive
same,Potency,[5],inactive
same,Potency,[6],inactive
same,Potency,[7],inactive
same,Z-AUC,[10],0.323 (inactive)
same,Z-AUC,[10]; [11],0.465
same,Z-AUC,[10]; measured here: PEO4 Z-AUC,0.47
same,outcome,HaCat,inactive
same,Potency,C33A,inactive
same,Potency,CASKI,inactive
same,Potency,Es-2,inactive
same,Potency,HeLa,inactive
same,Potency,Hek293T,inactive
same,Potency,JEG-3,inactive
same,Potency,Tov-21-G,inactive
same,Potency,Tov112D,inactive
Cn1cc(-c2cnc3ccc4ccc(CS(=O)(=O)NCc5ccccn5)cc4c(=O)c3c2)cn1,Potency,[1],inactive
same,Potency,[2],inactive
same,Potency,[8],20.9 µM (active)
same,Potency,[9],23 µM (active)
same,Potency,[4],inactive
same,Potency,[5],inactive
same,Potency,[6],inactive
same,Potency,[7],inactive
same,Z-AUC,[10],-1.05 (inactive)
same,Z-AUC,[10]; [11],-0.542
same,Z-AUC,[10]; measured here: PEO4 Z-AUC,-0.899
same,max response,HaCat,-3.23% (inactive)
same,Potency,C33A,inactive
same,Potency,CASKI,inactive
same,Potency,Es-2,inactive
same,Potency,HeLa,inactive
same,Potency,Hek293T,inactive
same,Potency,JEG-3,inactive
same,Potency,OV90,inactive
same,Potency,Tov-21-G,inactive
Cc1ccc2c(Nc3ccc(Cl)cc3)nccc2c1Nc1ncccc1-c1ncnc2nc[nH]c12,Potency,[1],inactive
same,Potency,[2],inactive
same,outcome,[3],inactive
same,Potency,[8],18.4 µM (active)
same,Potency,[9],20.6 µM (active)
same,Potency,[4],inactive
same,Potency,[5],inactive
same,Potency,[6],inactive
same,Potency,[7],inactive
same,Potency,C33A,inactive
same,Potency,HeLa,inactive
same,Potency,Hek293T,inactive
same,Potency,JEG-3,inactive
same,Potency,OV90,5.01 µM (active)
O=[N+]([O-])c1ccc(-[n+]2nc(-c3ccccc3)nn2-c2ccc(I)cc2)cc1,Potency,[1],inactive
same,Potency,[2],inactive
same,outcome,[3],inactive
same,Potency,[8],inactive
same,Potency,[4],inactive
same,Potency,[5],inactive
same,Potency,[6],inactive
same,max response,HaCat,-29.5% (inactive)
same,Potency,C33A,inactive
same,Potency,CASKI,inactive
same,Potency,Es-2,inactive
same,Potency,HeLa,inactive
same,Potency,Hek293T,inactive
same,Potency,JEG-3,inactive
same,Potency,Tov112D,inactive
CC1CCC2C(=CCC(O)C2(C)C)C1(C)Cc1c(O)cc(CO)c(C=O)c1O (stereo unspecified),Potency,[2],inactive
same,outcome,[3],inactive
same,Potency,[5],inactive
same,Potency,[6],inactive
same,Potency,[7],inactive
same,outcome,HaCat,inactive
same,Potency,C33A,inactive
same,Potency,CASKI,inactive
same,Potency,Es-2,inactive
same,Potency,HeLa,inactive
same,Potency,Hek293T,inactive
same,Potency,JEG-3,inactive
same,Potency,OV90,inactive
same,Potency,Tov-21-G,inactive
same,Potency,Tov112D,inactive
O=C1c2c(O[C@@H]3O[C@H](CO)[C@@H](O)[C@H](O)[C@H]3O)cc(O)cc2OC1(O)Cc1ccc(O)cc1 (stereo partly specified),Potency,[1],inactive
same,Potency,[2],inactive
same,outcome,[3],inactive
same,Potency,[8],7.96 µM (active)
same,Potency,[9],4.47 µM (active)
same,Potency,[4],inactive
same,Potency,[5],inactive
same,Potency,[6],inactive
same,Potency,[7],inactive
same,outcome,HaCat,inactive
same,Potency,Es-2,inactive
same,Potency,HeLa,inactive
same,Potency,JEG-3,inactive
same,Potency,OV90,inactive
same,Potency,Tov-21-G,inactive
CCN(CC)c1ccc(C(=C2C=CC(=[N+](CC)CC)C=C2)c2cc(S(=O)(=O)O)ccc2S(=O)(=O)[O-])cc1,outcome,[3],inactive
same,Potency,[4],inactive
same,Potency,[5],inactive
same,Potency,C33A,10 µM (active)
same,Potency,Es-2,28.2 µM (active)
same,Potency,Hek293T,12.6 µM (active)
same,Potency,OV90,12.6 µM (active)
same,Potency,Tov-21-G,25.1 µM (active)
C=C1/C(=C/C=C2\CCC[C@]3(C)[C@@H]([C@H](C)/C=C/C(=O)C4CC4)CC[C@@H]23)C[C@@H](O)C[C@@H]1O,Potency,[2],inactive
same,outcome,[3],inactive
same,Potency,[8],16.3 µM (active)
same,Potency,[9],23 µM (active)
same,Potency,[4],inactive
same,Potency,[5],inactive
same,Potency,[6],inactive
same,Potency,[7],inactive
same,outcome,HaCat,inactive
same,Potency,C33A,inactive
same,Potency,CASKI,inactive
same,Potency,Es-2,inactive
same,Potency,HeLa,inactive
same,Potency,Hek293T,inactive
same,Potency,JEG-3,inactive
same,Potency,OV90,inactive
same,Potency,Tov-21-G,inactive
same,Potency,Tov112D,inactive
O=C(NC(NC(=S)Nc1ccc(F)c([N+](=O)[O-])c1)C(Cl)(Cl)Cl)C(c1ccccc1)c1ccccc1 (stereo unspecified),Potency,[1],inactive
same,Potency,[2],inactive
same,outcome,[3],inactive
same,Potency,[8],5.41 µM (active) and 16.4 µM (active)
same,Potency,[9],20.6 µM (active)
same,Potency,[4],inactive
same,Potency,[5],inactive
same,Potency,[6],inactive
same,Potency,[7],inactive
same,max response,HaCat,-1.87% (inactive)
same,Potency,CASKI,inactive
same,Potency,Es-2,inactive
same,Potency,HeLa,inactive
same,Potency,Hek293T,inactive
same,Potency,JEG-3,inactive
same,Potency,OV90,inactive
same,Potency,Tov-21-G,inactive
same,Potency,Tov112D,inactive
COc1ccccc1NC(=O)Nc1ccc2ccccc2c1,Potency,[2],inactive
same,outcome,[3],inactive
same,Potency,[8],25.8 µM (active)
same,Potency,[4],inactive
same,Potency,[5],inactive
same,Potency,[6],8.49 µM (active)
same,Potency,[7],inactive
same,max response,HaCat,-10% (inactive)
same,Potency,C33A,inactive
same,Potency,Es-2,inactive
same,Potency,HeLa,inactive
same,Potency,Hek293T,inactive
same,Potency,JEG-3,inactive
same,Potency,Tov112D,inactive
CCN(CCCOc1ccc2c(Nc3cc(CC(=O)Nc4cccc(F)c4)[nH]n3)ncnc2c1)CCOP(=O)(O)O,Potency,[2],inactive
same,outcome,[3],inactive
same,Potency,[8],5.9 µM (active)
same,Potency,[9],32.5 nM (active) and 37.2 nM (active)
same,Potency,[4],inactive
same,Potency,[5],inactive
same,Potency,[6],inactive
same,Z-AUC,[10],1.19 (inactive)
same,Z-AUC,[10]; [11],0.684
same,Z-AUC,[10]; measured here: PEO4 Z-AUC,0.183
same,Potency,HaCat,2.06 µM (active)
same,Potency,C33A,inactive
same,Potency,Es-2,inactive
same,Potency,HeLa,inactive
same,Potency,Hek293T,inactive
same,Potency,JEG-3,inactive
same,Potency,OV90,inactive
